# Assay results taken from PubChem BioAssay AID651956 (Broad Institute, 2012).
# Measured potencies and affinities stand elsewhere. Results filed as inconclusive are left out. Calls of active or inactive are those of the source.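 How the source made its calls: active means in every test run, a fitted half-maximal concentration for signal decrease at or below twice the highest tested concentration; inconclusive means runs disagree, flat 30 to 70% decrease, or poor fit; inactive means the rest.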
# Test: activation of miR-122 Renilla sensor silencing – cell-based, Huh7 psiCHECK-miR122, Renilla luciferase, cherry-picked, dose response (AID 651956);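 further: 0% = median neutral control wells and -100% = median positive control wells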
# Conditions: Huh7 psiCHECK-miR122 Renilla luciferase reporter, 48 h; series mostly up to 35 µM; activity change, negative = signal decrease: at the top concentration
row,Compound,"activity change, negative = signal decrease"
1,COc1cccc(C(=O)N2C[C@H]3[C@@H](c4ccccc42)[C@H](CO)N3C(C)=O)c1,40.8% (inactive)
2,O=C(Nc1ccccc1F)N1[C@H](CO)[C@@H]2c3ccccc3NC[C@@H]21,-4.24% (inactive)
3,COc1cccc(CNC(=O)C[C@@H]2CC[C@H]3[C@H](COc4ccc(NC(C)=O)cc4C(=O)N3C)O2)c1,215% (inactive)
4,CN1C(=O)c2cc(NC(=O)Cc3ccccc3)ccc2OC[C@H]2O[C@H](CC(=O)O)CC[C@H]21,377% (inactive)
5,COC(=O)c1nn(-c2ccccc2)c(Sc2ccc(Cl)cc2)c1/C=N/O,94.2% (inactive)
6,C[C@@H]1CN([C@@H](C)CO)C(=O)c2cc(NC(=O)Nc3ccc(C(F)(F)F)cc3)ccc2O[C@@H]1CN(C)CC1CCCCC1,-104% (inactive)
7,COc1cccc(CNC(=O)C[C@H]2CC[C@@H]3[C@@H](COc4ccc(NC(C)=O)cc4C(=O)N3C)O2)c1,6.67% (inactive)
8,CCCCc1cc(=O)oc2cc(C)cc(OC(C)C(=O)O)c12 (stereo unspecified),21.7% (inactive)
9,C/C=C/c1ccc([C@H]2[C@@H](CO)N(C(=O)C3CC3)[C@H]2CN(C)C(=O)CC2CC2)cc1,0% (inactive)
10,CNC(=O)C[C@H]1CC[C@@H]2[C@H](COc3ccc(NC(=O)c4ccccc4OC)cc3C(=O)N2C)O1,106% (inactive)
11,O=C(c1cccnc1)N1C[C@H]2[C@@H](c3ccccc31)[C@H](CO)N2C(=O)Nc1ccccc1,-24.8% (inactive)
12,CO[C@@H]1CN(C)C(=O)c2ccc(NS(C)(=O)=O)cc2OC[C@H](C)N(C(=O)CN(C)C)C[C@@H]1C,-19.2% (inactive)
13,Cn1c(-c2ccc(N)cc2)nc2ccccc21,38.5% (inactive)
14,CO[C@H]1CN(C)C(=O)c2ccc(NS(C)(=O)=O)cc2OC[C@H](C)N(C(=O)CN(C)C)C[C@H]1C,-7.02% (inactive)
15,CO[C@@H]1CN(C)C(=O)c2ccc(NS(=O)(=O)c3ccc(C)cc3)cc2OC[C@@H](C)N(C(=O)NC(C)C)C[C@H]1C,99% (inactive)
16,CCNC(=O)Nc1ccc2c(c1)C(=O)N(C)[C@H]1CC[C@H](CC(=O)NCCOC)O[C@@H]1CO2,-20.9% (inactive)
17,CC(C)NC(=O)N1[C@H](CO)[C@@H](c2ccccc2)[C@@H]1CN(C)C(=O)c1cccnc1,-24.5% (inactive)
18,COc1cccc(COc2cc3ccccc3nc2C)c1,-4.9% (inactive)
19,CN1C(=O)c2cc(NC(=O)Cc3ccccc3)ccc2OC[C@H]2O[C@@H](CC(=O)NC3CCC3)CC[C@H]21,-7.88% (inactive)
20,CCCNC(=O)Nc1ccc2c(c1)OC[C@H](C)N(CCC)C[C@H](C)[C@H](OC)CN(C)C2=O,70% (inactive)
21,CCNC(=O)Nc1ccc2c(c1)C(=O)N(C)[C@H]1CC[C@@H](CC(=O)NCCOC)O[C@@H]1CO2,128% (inactive)
22,CN(Cc1ccccc1)C(=O)COC(=O)c1ccccc1Nc1ccccc1,52.7% (inactive)
23,CN1C(=O)c2cc(NC(=O)c3cccs3)ccc2OC[C@@H]2O[C@H](CC(=O)NCCN3CCCCC3)CC[C@H]21,-18.4% (inactive)
24,COc1ccc(NC(=O)N(C)C[C@H]2Oc3cc(C#CCC(C)C)ccc3S(=O)(=O)N([C@@H](C)CO)C[C@H]2C)cc1,-109% (inactive)
25,CC(C)C(=O)Nc1ccc2c(c1)C(=O)N(C)[C@@H]1CC[C@@H](CC(=O)NCCc3ccccc3)O[C@H]1CO2,2.42% (inactive)
26,C/C=C/c1ccc([C@H]2[C@@H](CO)N[C@@H]2CN(CC)C(=O)CN2CCOCC2)cc1,10.4% (inactive)
